# In ChEMBL document CHEMBL3988442, “University of Dundee, Small-Polar-MMV Screening Library” (2021):
# What was measured:
# [1] = target: T1, Aspartate--tRNA(Asp/Asn) ligase (Mycobacterium tuberculosis (strain ATCC 25618 / H37Rv)) (UniProt P9WFW3); assay: Assay for Asp RNA synthetase-1 from Mycobacterium tuberculosis; assay type: functional; design: scale not given: direction of the effect not stated beside the values; conditions: 30 µM; note: in the data most compounds retested in dose-response had high values
# T1 sequence (whole entry): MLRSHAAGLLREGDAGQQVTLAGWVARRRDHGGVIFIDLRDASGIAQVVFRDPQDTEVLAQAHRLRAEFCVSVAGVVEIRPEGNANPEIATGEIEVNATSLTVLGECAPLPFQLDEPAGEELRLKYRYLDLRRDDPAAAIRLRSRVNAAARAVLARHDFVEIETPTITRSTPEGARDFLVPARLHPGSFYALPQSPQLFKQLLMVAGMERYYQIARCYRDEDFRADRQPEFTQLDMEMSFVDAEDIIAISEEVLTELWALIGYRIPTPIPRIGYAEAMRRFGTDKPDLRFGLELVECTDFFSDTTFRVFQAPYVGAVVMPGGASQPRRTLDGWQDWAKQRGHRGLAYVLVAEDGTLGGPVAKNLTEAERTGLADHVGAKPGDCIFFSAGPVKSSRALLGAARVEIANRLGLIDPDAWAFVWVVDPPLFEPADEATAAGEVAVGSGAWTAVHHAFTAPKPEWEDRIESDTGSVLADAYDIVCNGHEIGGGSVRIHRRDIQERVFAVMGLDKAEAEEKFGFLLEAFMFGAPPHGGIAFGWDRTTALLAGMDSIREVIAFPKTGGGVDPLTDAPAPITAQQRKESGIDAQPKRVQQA
# [2] = target: Shiga toxin 2 (Escherichia coli O157:H7) (UniProt P09385+P09386); assay: E. coli 0.157:H7 Shiga Toxin SOP - stx2 screening assay; assay type: functional; design: scale not given: direction of the effect not stated beside the values; conditions: 30 µM
Structure (SMILES),Percent Effect [1] [%],Percent Effect [2] [%]
O=C(O)C1(Cc2cc(-c3ccc(F)cc3F)no2)CCOCC1,0.819,-13.5
COC(=O)c1ccc(N2CCN(C(=O)c3cc(C)on3)C(C)C2)cc1 (stereo not drawn),5.2,23.5
Cn1ccc(C(=O)NC2CCN(c3ncccn3)CC2)cc1=O,4.84,24.2
Cn1ccc(CN2CCC(c3ccccc3)CC2)cc1=O,4.58,-3.12
Cc1cc(C)n(C2CCCN(C(=O)CCCNc3ncccn3)C2)n1 (stereo not drawn),-5.54,-43.3
O=C(NCCNc1ccccn1)N1CCSCC1,-5.89,16.3
Cc1cccc(CN2C[C@@H]3COC[C@]3(CNC(=O)N3CCCC3)C2)n1,2.42,11.4
Cc1cc(OCC(=O)NC(C)c2ccc(N3CCOCC3)cc2)no1 (stereo not drawn),5.44,-21.7
CCc1nc(CC(=O)N2CCn3c(nnc3C(C)C)C2)cs1,-0.367,-14.7
Cc1cn2nc(N3CCCN(Cc4noc(C)n4)CC3)sc2n1,-1.65,0.184
CN(c1ccncn1)C1CC2(CCN(C(=O)c3cccs3)C2)C1 (stereo not drawn),-6.21,-35.5
O=C(Nc1ccc(CCN2CCC(O)CC2)cc1)Nc1cccnc1,-0.212,-83.7
O=C(Nc1ccccn1)C1CC(=O)N(Cc2ccccn2)C1 (stereo not drawn),2.43,-18.5
Cn1cnc2c1C(COCC1CCOCC1)CN(C1CCOCC1)C2 (stereo not drawn),3.46,-20.2
O=C(Nc1cc(F)ccc1OCC1CCCO1)N1CCCC1 (stereo not drawn),-3.7,0.98
Cn1cc(CN2CCCn3cnc(CN4CCCC4=O)c3C2)cn1,2.39,-3.11
CCN1CCN(C2CCN(Cc3cc(C)on3)CC2)C1=O,-3.97,-26.8
O=C(c1cccc2c1OCO2)N1CCCC1Cn1cccn1 (stereo not drawn),3.69,29.5
Cc1cnn(CC2CCCCN2Cc2cc(C)on2)c1 (stereo not drawn),-5.5,-7.45
